An excerpt weighted towards active compounds, which were near 1.4% of everything screened.
PGC1a acetyl inh – lowers PGC1a acetylation signal in U2OS cells; AlphaScreen anti-acetyl-lysine; with virally co-expressed GCN5 acetyltransferase; inhibition, % at 15.6 µM; 0.17% of 350,000 active;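 active = every replicate shows inhibition of at least 40%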;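 also: 0% = neutral control wells and 100% = positive control wells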
INS-1E GSIS act – GLuc luminescence reporter in INS-1E cells, primary screen for activators of glucose-dependent secretion of insulin | INS-1E GLuc reporter insulin secretion, 2-3 h | activation, % at 16.6 µM | 0.61% of 370,000 active | AID 743287;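 active = lowest replicate activation of at least 40%, so every replicate reaches that level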;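 also: 0% = median of neutral control wells and 100% = median of IBMX positive control wells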
RAD54 branch – blocks human RAD54 Holliday junction branch migration; Q92698; FAM/BHQ fluorescence; inhibition, % at 10.4 µM; 0.14% of 360,000 active; AID 602329;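 active = mean normalized replicate activity at least 40 and at least half of replicates scoring 40 or more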;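 also: 0% = median of neutral control wells and 100% = median of positive control wells; inhibitors cause a drop in the FAM fluorescence signal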
RAD52 anneal inh – RAD52 (human) annealing inhibition; P43351; recombinant RAD52 DNA annealing, FRET fluorescence; inhibition, % at 18.7 µM; 0.46% of 360,000 active; AID 651710;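 active = every replicate showing at least 50% inhibition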
AF4-AF9 inh – blocks AF4 peptide binding to human AF9; AlphaScreen, biotin-AF4 peptide binding to FLAG-AF9; AID 651704; inhibition, % at 10 µM; 0.47% of 350,000 active; P42568;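 active = every replicate reaching a set inhibition limit, whatever the replicate mean, cut at about 25% in these data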;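 also: 0% = plate neutral control median and 100% = total signal loss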
Target sequence (P42568 whole entry, looked up): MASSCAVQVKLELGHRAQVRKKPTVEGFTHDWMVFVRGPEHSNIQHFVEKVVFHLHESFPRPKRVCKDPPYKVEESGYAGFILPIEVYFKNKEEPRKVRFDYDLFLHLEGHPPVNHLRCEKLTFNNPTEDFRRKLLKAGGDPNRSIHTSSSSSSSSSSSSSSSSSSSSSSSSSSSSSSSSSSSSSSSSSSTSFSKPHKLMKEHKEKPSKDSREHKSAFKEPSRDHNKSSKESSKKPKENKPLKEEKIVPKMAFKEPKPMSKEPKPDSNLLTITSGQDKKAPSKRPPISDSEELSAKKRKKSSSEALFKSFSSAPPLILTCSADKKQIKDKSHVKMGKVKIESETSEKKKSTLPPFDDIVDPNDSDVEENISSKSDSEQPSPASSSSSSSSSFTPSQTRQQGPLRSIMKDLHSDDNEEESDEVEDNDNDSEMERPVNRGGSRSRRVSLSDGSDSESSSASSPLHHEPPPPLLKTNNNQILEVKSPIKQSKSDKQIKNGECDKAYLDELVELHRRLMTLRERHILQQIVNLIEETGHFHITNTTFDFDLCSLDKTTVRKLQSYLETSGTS
ERAP1 HTS inh – ERAP1 (human) enzyme inhibition | Q9NZ08 | recombinant ERAP1, Leu-AMC fluorescence, 60 min | inhibition, % at 10.7 µM | 0.15% of 340,000 active | AID 652197;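 active = mean replicate inhibition of at least 30%, or all replicates individually reaching that 30% level; inactive = mean below 30% and not every replicate reaching it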;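 also: 0% = neutral control wells and 100% = L-leucinethiol positive control wells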
DNA binder FP – DNA binding artifact in RAD52 counter-screen. shares compounds with RAD52 anneal inh. Salmon sperm DNA/acridine orange FP displacement. AC50, µM. 8% of 1,000 active;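 active = fitted half-maximal concentration for signal loss at or below twice the highest dose tested, in every separate run, actives reach about 64 µM in these data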
Starred values were filed as active, the others as inactive; i = inactive; u = inconclusive; x = no result given.

SMILES	PGC1a acetyl inh	INS-1E GSIS act	RAD54 branch	RAD52 anneal inh	AF4-AF9 inh	ERAP1 HTS inh	DNA binder FP
CCCOc1cc(N)ccc1C(=O)OCCN(CC)CC	-7	x	1	62*	2	-5	i
C[C@@H]1CN([C@H](C)CO)C(=O)c2cc(NC(=O)NC3CCCCC3)ccc2O[C@@H]1CN(C)C(=O)Nc1ccccc1	3	-4	-6	-2	-7	0	x
Cc1cccc(CN2C(=O)c3ccccc3S(=O)(=O)c3ccc(C(=O)NCCCN4CCCC4)cc32)c1	-3	-5	18	51*	7	-1	i
COc1cc2cc(-c3ccc(OC)c(OC)c3C)nc(N)c2cc1OC	-27	-25	45	61*	13	x	i
Cc1ccc(N(CC2CO2)S(=O)(=O)c2ccccc2[N+](=O)[O-])cc1 (stereo not drawn)	-7	3	-7	-8	3	-3	x
O=C(C[n+]1ccccc1)N/N=C/c1ccco1	-9	7	x	50*	8	1	i
COCC(=O)Nc1ccc2c(c1)C(=O)N(C)[C@H]1CC[C@H](CC(=O)NCCc3ccncc3)O[C@@H]1CO2	x	-7	x	x	x	x	x
CN(C)CC/C=C1\c2cc(Cl)ccc2Sc2cc(F)c(F)cc21	x	x	x	62*	31*	14	i
COc1ccccc1NC(=S)NC12CN3CN(CN(C3)C1)C2	-7	32	x	79*	12	-1	i
CCCCCCCCCCCCCCCC[N+](C)(C)Cc1ccc(F)cc1	x	x	x	91*	5	96*	26µM*
COc1ccc(NC(=O)Nc2ccc3c(c2)C(=O)N([C@@H](C)CO)C[C@H](C)[C@@H](CN(C)Cc2ccccc2)O3)cc1	-9	7	6	4	2	-1	x
COc1ccc(NC(=O)Nc2ccc3c(c2)OC[C@H](C)NC[C@@H](C)[C@@H](OC)CN(C)C3=O)cc1	x	-6	8	-7	3	2	x
O=C(O)c1ccc(Nc2cc(Cl)c3nonc3c2[N+](=O)[O-])cc1	34	-20	0	-6	-6	15	x
CCCCCCOc1ccc(/C(C)=N/NC2=NCCN2)cc1	-36	17	44	54*	u	-4	i
CC(C)NC(=S)N/N=C/c1sc(N2CCCCC2)nc1-c1cccs1	0	12	-7	-96	-1	0	x
Cc1cccc(-c2ccc3[nH]c4c(c3c2)CCN2C[C@H]3[C@H](C)ON(C)[C@H]3C[C@@H]42)c1	8	13	0	60*	39*	8	i
CCCNC(=O)N1CC2(CN(C(=O)c3cccc(F)c3)C2)c2c([nH]c3cc(OC)ccc23)[C@@H]1CO	5	12	x	16	-5	0	x
C=CCOc1ccc(CN(C)Cc2nc3cc(C(F)(F)F)ccc3c(=O)[nH]2)cc1	x	-24	x	-2	-12	4	x
COc1ccc2c3c(n(C)c2c1)[C@H](CO)N(CC1CCCCC1)CC31CCN(C(=O)CN(C)C)CC1	-18	-2	x	-45	4	-1	x
CCN1CCc2c(sc(NC(=O)c3cc4ccccc4cc3OC)c2C(N)=O)C1	2	-2	28	76*	11	2	i
CCC(=O)Nc1ccc2c(c1)OC[C@@H](C)N(Cc1nccs1)C[C@@H](C)[C@H](OC)CN(C)C2=O	x	0	x	x	x	x	x
COc1ccc(C=O)cc1Cn1cnc2c(cnn2C)c1=O	7	7	x	-11	-3	4	x
CC(C)(C)OC(=O)N1CCC(C(=O)Nc2ccc(C(=O)N3CCCC3)cc2)CC1	12	6	-12	-6	-1	-3	x
CN/C(=C\[N+](=O)[O-])NCCSCc1ccc(CN(C)C)o1	x	x	-10	61*	-9	0	i
CC(C)(c1ccccc1)c1ccc(OCCCN2CCNCC2)cc1	-24	-5	x	57*	18	15	i
CCCCCCCCCCCCCCC(O)C[N+](C)(CCO)CCO (stereo not drawn)	-4	295*	x	85*	7	64*	u
Cc1cc(C)c2c(N)c3cccc(C)c3nc2n1	x	x	x	78*	-9	10	32µM*
O=C(Nc1ccccc1N1CCCC1)c1ccc([N+](=O)[O-])o1	-3	9	-7	-13	17	4	x

Screening results from PubChem BioAssay.
